AddAB inh: less growth of phage-infected E. coli with AddAB; E. coli expressing H. pylori AddAB, absorbance growth; AID 435030; 330,000 compounds, 0.29% hits; inhibition, % at 11.9 µM; in the data active = inhibition above about 12%;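 note: 0% = vehicle wells of infected cells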
E coli growth-1: reduces bacterial viability in AddAB counter-screen | E. coli V3065 growth, OD600 absorbance, 18 h | inhibition, % at 11.9 µM | 330,000 compounds, 0.27% hits;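 active = inhibition above the campaign's mean inhibition across all tested compounds plus 3 SD, cut at about 9.9% in these data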;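 note: uninfected addAB+ strain grown without phage in ampicillin broth; 0% = DMSO wells and 100% = ciprofloxacin 0.95 µg/ml wells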
Tat export inh: blocks Tat-dependent protein export in E. coli; inhibition, % at 10 µM; E. coli MC4100 TorA-mCherry Tat export, fluorescence; 340,000 compounds, 0.036% hits; AID 488895;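 active = mean replicate inhibition at least 50% and at least half of replicates individually reaching 50%; inconclusive = only one of the two criteria met; inactive = neither criterion met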;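 note: exported cargo escapes ClpAP degradation while cytoplasmic cargo is degraded and loses fluorescence; 0% = median of neutral control wells and 100% = median of NaSCN control wells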
phage Ecoli inh: E. coli growth loss with phage present; growth absorbance; inhibition, % at 11.9 µM; 360,000 compounds, 0.26% hits; AID 651602; in the data active = inhibition above about 11%
E coli growth-2: E. coli growth inhibition; Escherichia coli growth, OD600, 23 h; stronger effect = lower value; OD600 absorbance (test concentration not listed); 330,000 compounds, 0.21% hits; AID 1053175;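 active = OD600 absorbance below the run mean of sample wells minus 3.6 SD, in any replicate, cut at about 0.56 in these data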
Calb FLC: C. albicans growth modulation with fluconazole; 300,000 compounds, 0.57% hits; growth inhibition, % (concentration not given with the values); C. albicans CaCi-2 (fluconazole-resistant clinical isolate) + fluconazole, Alamar Blue growth, 48 h;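 active = growth inhibition above about 58% in most replicates, limit read from the data, passing the limit was not always enough; inconclusive = exactly half the replicates above a set limit; inactive = most replicates below a set limit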;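 note: all wells also contain fluconazole at 8 µg/ml as a sub-toxic cotreatment; 0% = median of DMSO wells and 100% = median of geldanamycin control wells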
AddAB confirm: growth loss of T4-infected E. coli expressing H. pylori AddAB, confirmed | shares compounds with AddAB inh | E. coli V3065 expressing H. pylori AddAB, T4 phage, OD; T4 phage with gene 2 nonsense mutations | inhibition, % at 11.9 µM | 880 compounds, 64% hits;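 active = mean inhibition above a set limit taken from the earlier primary screen, cut at about 13% in these data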;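 note: higher means less bacterial growth since AddAB block lets phage replicate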
RecBCD counter: reduces growth of phage-infected RecBCD+ E. coli, AddAB inhibitor counter-screen. shares compounds with AddAB inh. E. coli V66 + mutant T4 phage, OD growth. inhibition, % at 11.9 µM. 880 compounds, 73% hits. AID 488955;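 active = mean inhibition above the mean of solvent-only control wells plus 3 SD, cut at about 4% in these data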;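 note: optical density read after an 18 h incubation at 37 °C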
Bact viability: counter-screen: bacterial growth inhibition | shares compounds with AddAB inh | bacterial viability, absorbance (AddAB counterscreen) | inhibition, % at 11.9 µM | AID 488956 | 880 compounds, 35% hits; in the data active = inhibition above about 25%
RecBCD conf: confirmation: growth loss of phage-infected RecBCD+ E. coli (RecBCD inhibitor screen) | shares compounds with phage Ecoli inh | 890 compounds, 45% hits | E. coli V66 + T4 2- phage, growth OD | inhibition, % at 11.9 µM | AID 651982;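 active = mean inhibition over triplicates exceeding the hit threshold derived in the original primary screen, cut at about 11% in these data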
Ecoli viability: inhibits E. coli viability, flagging RecBCD hits as nonselective; 890 compounds, 29% hits; inhibition, % at 11.9 µM; AID 651983; absorbance (OD) growth; shares compounds with phage Ecoli inh; in the data active = inhibition above about 20%;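 note: E. coli strain V66 grown with compound alone and no phage infection; 0% = bacteria with DMSO vehicle only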
AddAB counter: growth loss of phage-infected AddAB E. coli, RecBCD counter-screen; shares compounds with phage Ecoli inh; E. coli expressing H. pylori AddAB + T4 phage, OD growth; gene 2 mutant T4, recBCD-deleted host; inhibition, % at 11.9 µM; 890 compounds, 45% hits; AID 651984;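 active = mean inhibition above the solvent-only control wells' mean plus 3 SD, cut at about 22% in these data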;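 note: higher means less bacterial growth from phage killing when AddAB is blocked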
* = called active by the depositor; ? = inconclusive; nt = no result given. The list is not random: actives were taken first. Their share in the collection is about 0.9%.

SMILES | AddAB inh | E coli growth-1 | Tat export inh | phage Ecoli inh | E coli growth-2 | Calb FLC | AddAB confirm | RecBCD counter | Bact viability | others
COC(=O)C1=C(c2ccc(OC(F)(F)F)cc2)CC2CCC1N2C(=O)NCc1cccc2ccccc12 (stereo unspecified) | nt | nt | nt | nt | 0.747 | nt | nt | nt | nt
Cc1oc2ccc(OC(=O)N(C)C)cc2c1C(=O)OC(C)C | 2.8 | -0.7 | 2.5 | 0.2 | 0.657 | 106.6* | nt | nt | nt
Cc1cccc(N2C(=O)C(=CN3CCN(C(=O)c4ccco4)CC3)C(=O)NC2=S)c1 | nt | nt | nt | nt | 0.682 | nt | nt | nt | nt
CC(C)(C)c1ccc(CSc2cnn(C(C)(C)C)c(=O)c2Cl)cc1 | 1.8 | 2.6 | -3.6 | -0.9 | 0.692 | 84.3* | nt | nt | nt
COC(=O)C1=C(c2cc3ccccc3o2)CC2CCC1N2C(=O)NCc1cccc2ccccc12 (stereo unspecified) | nt | nt | nt | nt | 0.708 | nt | nt | nt | nt
C=C1C(=O)O[C@@H]2C[C@@H](C)[C@@H]3C4OC4C(=O)[C@@]3(C)[C@@H](O)[C@H]12 (stereo partly specified) | 2.7 | 3.7 | -1.2 | -0.1 | nt | 76.8* | nt | nt | nt
Cc1ccccc1[N+](=O)[O-] | -0.2 | -3.5 | 5.6 | 1.7 | 0.681 | nt | nt | nt | nt
COC(=O)C1=C(c2ccc(F)cc2F)CC2CCC1N2C(=O)N1CCCC1 (stereo unspecified) | nt | nt | nt | nt | 0.709 | nt | nt | nt | nt
O=C(Cc1ccccc1)N1CCN(CC=Cc2ccccc2)CC1 | nt | nt | nt | nt | 0.706 | nt | nt | nt | nt
NC(=NN=Cc1ccc(-c2ccc(O)c(C(=O)O)c2)o1)N[N+](=O)[O-] | nt | nt | nt | nt | 0.705 | nt | nt | nt | nt
O=C(N/N=C/c1c(O)n(CCC2=CCCCC2)c(=S)[nH]c1=O)c1ccccc1 | 3.5 | -1.4 | -0.2 | 1.4 | 0.691 | 97.6* | nt | nt | nt
O=c1[nH]c(=S)n(C2CC2)c(O)c1C=NCc1ccc(F)cc1 | 26.8* | 15.4* | -1.1 | 1.9 | 0.527 | -4.3 | 61.6* | 0.4 | 25.9*
CN1/C(=C\C=C\C2=[N+](C)c3ccc4ccccc4c3C2(C)C)C(C)(C)c2ccccc21 | 30.1* | 51.4* | nt | nt | nt | nt | 77.2* | 66.3* | 78.0*
Cc1ccc(C[n+]2c(-c3ccc(C)cc3)cc(-c3ccc(C)cc3)cc2-c2ccc(C)cc2)cc1 | 15.9* | 25.0* | -3.0 | nt | 0.413* | 2.6 | 54.5* | 11.8* | 13.4
Cc1nc2c(=O)n(C)c(=O)nc-2n(C)n1 | 40.5* | 41.9* | -16.4 | 41.8* | 0.049* | 19.3 | 48.1* | 39.1* | 42.2* | RecBCD conf=43.5*;Ecoli viability=48.1*;AddAB counter=60.5*
COC(=O)C1=C(c2ccc(OC(F)(F)F)cc2)CC2CCC1N2C(=O)NCC1CC1 (stereo unspecified) | nt | nt | nt | nt | 0.677 | nt | nt | nt | nt
CNc1cc(Cl)c2nonc2c1[N+](=O)[O-] | nt | nt | -36.6 | 8.1 | 0.463* | 100.2* | nt | nt | nt
Clc1ccc(C(c2ccc(Cl)cc2)n2cc[n+](CC(OCc3ccc(Cl)cc3Cl)c3ccc(Cl)cc3Cl)c2)cc1 (stereo unspecified) | 0.0 | 4.6 | 14.8 | 6.9 | 0.094* | nt | nt | nt | nt
CN1CCN(c2ccc([N+](=O)[O-])c3no[n+]([O-])c23)CC1 | 101.9* | 102.7* | 50.8* | 30.2* | 0.057* | 7.7 | 100.8* | 18.6* | 89.1* | RecBCD conf=14.1*;Ecoli viability=17.3;AddAB counter=100.6*
CCN1CCN(CC(c2ccccc2)c2ccccc2)CC1 | 3.6 | 1.2 | 9.5 | -2.9 | 0.627 | -19.1 | nt | nt | nt
COC(=O)C1=C(c2ccc(OC(F)(F)F)cc2)CC2CCC1N2C(=O)N1CCOCC1 (stereo unspecified) | nt | nt | nt | nt | 0.666 | nt | nt | nt | nt
CCCNC1=C(C)C(=O)C2=C(C1=O)C(COC(N)=O)[C@]1(OC)C3NC3CN21 (stereo partly specified) | 44.2* | 45.8* | 9.5 | 22.7* | 0.127* | 11.3 | 97.5* | 45.1* | 82.2*
COC(=O)C1=C(c2cccc(OCc3ccccc3)c2)CC2CCC1N2C(=O)NCc1cccc(OC)c1 (stereo unspecified) | nt | nt | nt | nt | 0.677 | nt | nt | nt | nt
CCn1cc(C(=O)O)c(=O)c2ccc(C)nc21 | 98.0* | 82.3* | 2.8 | 82.0* | 0.063* | -3.3 | 94.1* | 32.5* | 90.2* | RecBCD conf=45.2*;Ecoli viability=78.3*;AddAB counter=99.5*
COc1ccc(C=NN=C(N)N)cc1 | nt | nt | nt | nt | 0.631 | nt | nt | nt | nt
SMILES | AddAB inh | E coli growth-1 | Tat export inh | phage Ecoli inh | E coli growth-2 | Calb FLC | AddAB confirm | RecBCD counter | Bact viability | others
Oc1c(Br)c(Br)c(Br)c(Br)c1Br | 18.1* | 15.4* | -2.0 | nt | nt | nt | 21.8* | 20.2* | 20.6
O=C(c1ccccc1)C(CN1CCCC1)c1ccccc1 (stereo unspecified) | -1.3 | -2.3 | -2.1 | 0.3 | 0.699 | 92.7* | nt | nt | nt
COC(=O)C1=C(c2cccc(OCc3ccccc3)c2)CC2CCC1N2C(=O)NCCOc1ccccc1 (stereo unspecified) | nt | nt | nt | nt | 0.712 | nt | nt | nt | nt
CCCN(CCC)C1Cc2cc(OC)c(OC)cc2C1 | 98.5* | 99.5* | -8.6 | 4.5 | 0.683 | nt | -5.3 | 1.0 | -1.7
CCCCCCC(C)(C)c1ccc(C2CC(O)CCC2CCCO)c(O)c1 (stereo unspecified) | nt | nt | nt | nt | 0.675 | nt | nt | nt | nt
O=c1[nH]c(=S)n(C2CC2)c(O)c1C=NCc1cccnc1 | -0.3 | -0.5 | nt | nt | 0.655 | -2.1 | nt | nt | nt
CCn1nc(-c2ccccc2)nc2c(=O)n(C)c(=O)nc1-2 | 3.0 | 3.0 | -6.5 | nt | 0.613 | 89.5* | nt | nt | nt
CCN1C[C@]2(C)CCC(O)[C@@]34C5CC6C(OC)C[C@](O)(C(CC23)C14)C5C6O (stereo partly specified) | nt | nt | nt | nt | 0.718 | nt | nt | nt | nt
Cc1cc([N+](=O)[O-])c2ccccc2[n+]1[O-] | 28.0* | 21.3* | -16.5 | nt | 0.481* | ? | 99.0* | 11.1* | 33.1*
COC(=O)C1=C(c2ccc(OCc3ccccc3)cc2)CC2CCC1N2C(=O)NCc1ccc([N+](=O)[O-])cc1 (stereo unspecified) | nt | nt | nt | nt | 0.739 | nt | nt | nt | nt
NC(N)=N/N=C/c1ccc(N(c2ccccc2)c2ccccc2)cc1 | 0.2 | 5.5 | -14.3 | 5.8 | nt | 93.6* | nt | nt | nt
CCOC(=O)c1c(-c2ccc(OC)cc2)oc2ccc(OC(=O)N(C)C)cc12 | 0.7 | -0.6 | 9.5 | 1.2 | 0.732 | -33.5 | nt | nt | nt
Fc1ccc(CNCCc2ccccc2)cc1 | 1.6 | 0.7 | -1.6 | 4.6 | 0.684 | -5.6 | nt | nt | nt
C1=C(CCNCc2ccccc2)CCCC1 | 2.6 | -0.9 | -4.5 | 5.8 | 0.448* | 2.2 | nt | nt | nt
